Source: PubChem BioAssay
M1 ag: human M1 muscarinic receptor agonism; activation, % at 3 µM; hit rate 0.33% among 360,000; CHO-K1 hM1, Fluo-8 calcium fluorescence, agonist mode; 0% DMSO, 100% acetylcholine EC100; AID 588814; P11229;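 active = activation above the run's mean compound activation plus 3 SD, cut at about 16% in these data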;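 also: peak over basal fluorescence ratio within a 140 s kinetic read after compound addition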
Target sequence (P11229 whole entry, looked up): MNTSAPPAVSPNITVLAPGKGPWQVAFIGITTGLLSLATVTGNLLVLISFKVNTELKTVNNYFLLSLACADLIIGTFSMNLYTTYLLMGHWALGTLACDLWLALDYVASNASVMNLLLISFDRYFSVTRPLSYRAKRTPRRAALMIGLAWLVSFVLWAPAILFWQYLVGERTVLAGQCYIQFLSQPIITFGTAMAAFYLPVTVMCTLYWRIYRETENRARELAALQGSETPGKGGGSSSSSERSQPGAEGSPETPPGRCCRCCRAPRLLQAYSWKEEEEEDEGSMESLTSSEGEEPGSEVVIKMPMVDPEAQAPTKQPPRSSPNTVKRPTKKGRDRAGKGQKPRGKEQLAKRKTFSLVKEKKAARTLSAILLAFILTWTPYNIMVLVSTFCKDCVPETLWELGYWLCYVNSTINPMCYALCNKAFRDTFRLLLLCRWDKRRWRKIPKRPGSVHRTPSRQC
CHO-K1 Ca antag: M1 antagonist counterscreen hit in parental CHO-K1 cells; ATP-induced calcium, Fluo-8 fluorescence; hit rate 0.6% among 360,000; AID 602250; inhibition, % at 3 µM;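 active = inhibition above a per-plate cutoff, the plate's mean sample inhibition plus 3 SD, cut at about 24% in these data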;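 also: 0% = DMSO plus EC80 ATP and 100% = DMSO alone without ATP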
CHRM1 PAM: positive allosteric modulators of human M1 muscarinic receptor; AID 588819; P11229; CHO-K1 hM1, Fluo-8 calcium fluorescence, ACh EC20; 0% = ACh EC20, 100% = maximal ACh; hit rate 0.088% among 360,000; activation, % at 3 µM; in the data active = activation above about 19%, passing the limit was not always enough
CHO-K1 Ca PAM: counter-screen for M1 PAMs: effect in parental CHO-K1 cells; ATP EC20, Fluo-8 calcium fluorescence; 0% at ATP EC20, 100% at ATP max; activation, % at 3 µM; hit rate 0.02% among 360,000;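 active = activation above the run cutoff, the mean activation of all test compounds plus 3 SD, cut at about 40% in these data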;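 also: peak over basal fluorescence ratio in a 140 s read after ATP addition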
CHO-K1 Ca ag: M1 agonist counterscreen hit in parental CHO-K1 cells; Fluo-8 calcium fluorescence; scaled to maximal ATP response, vehicle zero; activation, % at 3 µM; AID 602248; hit rate 0.48% among 360,000; in the data active = activation above about 15%;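 also: untransfected CHO-K1 host cells lacking M1 receptor as counterscreen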
CHRM1 antagonist: blocks human M1 muscarinic receptor; hit rate 1.3% among 360,000; CHO-K1 hM1, Fluo-8 calcium fluorescence, ACh EC80 antagonist; P11229; AID 588852; inhibition, % at 3 µM;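 active = percent inhibition above its own plate's cutoff, namely the mean of that plate's compound wells plus 3 SD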;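 also: peak over basal fluorescence ratio during 140 s after agonist addition; 0% = ACh EC80 plus DMSO and 100% = DMSO alone without agonist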
* = called active by the depositor; x = not tested or not shown. The list is not random: actives were taken first. Their share in the collection is about 2.3%.

SMILES | M1 ag | CHO-K1 Ca antag | CHRM1 PAM | CHO-K1 Ca PAM | CHO-K1 Ca ag | CHRM1 antagonist
Cc1cc(Br)c(NC(=O)Cn2c([N+](=O)[O-])cnc2C)cc1C | -7 | 5 | 7 | 3 | 2 | -11
Cc1cc(O)c(C(=O)/C=C/c2cccc([N+](=O)[O-])c2)c(=O)o1 | -4 | -18 | 4 | 30 | 2 | -7
Cc1cccc(NC(=S)NC(=O)Cc2ccccc2)c1C | 17* | 8 | 7 | -4 | 11 | -4
CSc1nc2sc3c(c2c(=O)n1C1CCCCC1)CCN(C)C3 | -6 | -7 | -23 | 7 | 1 | 29*
CCOc1cc(/C=N/n2cnnc2)ccc1OC(=O)c1cccc([N+](=O)[O-])c1 | -1 | 31* | -6 | -9 | 1 | 23
COc1ccc(CNC(=O)CN2CCN(C(c3ccccc3)c3ccccc3)CC2)cc1 | -6 | -5 | -19 | -5 | 0 | 34*
Cc1ccc(S(=O)(=O)N(C)C[C@H]2OCc3cnnn3CCCC(=O)N([C@@H](C)CO)C[C@H]2C)cc1 | -5 | -3 | 1 | 9 | 0 | 4
N#Cc1ccc(OCC(=O)OCC(=O)Nc2sccc2C(N)=O)cc1 | 3 | -8 | -4 | -9 | 16* | 17
O=C(CSC(=S)N1CCCC1)N/N=C/c1c(O)[nH]c(=S)[nH]c1=O | -5 | -7 | 0 | -3 | 1 | -1
COc1ccc(NS(=O)(=O)c2ccc(C(=O)N(C)Cc3ccc(C)o3)cc2)cc1 | 20* | -4 | 4 | 2 | 13 | -1
COCCNC(=O)c1ccc(N2CC3CC(C2)c2cccc(=O)n2C3)c(NC(=O)c2ccccc2Cl)c1 (stereo unspecified) | 26* | -17 | 4 | 23 | 1 | -19
CC(C)(C)c1ccc(C(=O)NCC(=O)OCC(=O)c2ccc3c(c2)-c2ccccc2C3)cc1 | -13 | -1 | -20 | 17 | 1 | 15
O=C(COC(=O)Cc1cccc(C(F)(F)F)c1)Nc1ccc2[nH]c(=O)[nH]c2c1 | -2 | 16 | 8 | 6 | 0 | -9
CC(=O)c1ccc2c(c1)N(CCCN(C)C)c1ccccc1S2 | -7 | 3 | -25 | 2 | 1 | 95*
CN(Cc1nccs1)C(=O)c1ccc2nc(Cc3ccccc3F)oc2c1 | -1 | -6 | 5 | -17 | 1 | -1
NC(=S)Cc1nc(-c2ccccc2)cs1 | -2 | 32* | -8 | -10 | 2 | 12
CC[C@H](C)[C@H]1CNC(=S)N1CC1CCN(CCC(C)(C)C)CC1 | -8 | -11 | 4 | 2 | 0 | -4
CC(=O)Nc1ccc(S(=O)(=O)N2CCN=C2SCc2ccc([N+](=O)[O-])cc2)cc1 | 6 | 14 | -4 | -24 | 17* | 7
S=C(NCCc1ccccc1)Nc1ccc(Cl)cc1 | -9 | 6 | -10 | 10 | 9 | 13
COc1ccc(C2C3=C(COC3=O)Oc3cc4c(cc32)OCO4)cc1OC (stereo unspecified) | -1 | -14 | 29* | 8 | 0 | -25
CCCN1CCC(NC(=S)Nc2cccc(Cl)c2Cl)CC1 | 26* | -8 | 9 | 22 | 0 | -13
O=C(O)c1ccccc1C(=O)c1cccc2c(Br)cccc12 | -7 | 3 | 11 | 5 | 0 | -9
Cc1ccc(NC(=O)CCc2c[nH]c3ccccc23)nc1 | 3 | 19 | 13 | -24 | 0 | -9
COc1ccc(C(=O)OCC(=O)Nc2cccc(S(=O)(=O)N3CCCCCC3)c2)cc1[N+](=O)[O-] | -2 | 14 | -20 | -1 | 12 | 54*
Cc1ccc(NC(=O)c2ccc3nc[nH]c3c2)cc1C | -1 | 2 | 5 | -1 | 18* | -7
SMILES | M1 ag | CHO-K1 Ca antag | CHRM1 PAM | CHO-K1 Ca PAM | CHO-K1 Ca ag | CHRM1 antagonist
CCNC(=O)N(C)c1c(CC)nc2ccc(C(=O)Nc3cccc(OCC(=O)N(C)C)c3)cn12 | -1 | 14 | -13 | -18 | 0 | 32*
Cc1nc2c(OCc3ccc(Cl)cc3Cl)cccn2c1N(C)Cc1cccs1 | -6 | -4 | -13 | 6 | 1 | 16
COc1cccc(-c2cccc3c2NC(=O)C3(C)Cc2cccc(F)c2)c1 (stereo unspecified) | -5 | -25 | 3 | 19 | 3 | -15
O=C(Nc1ccc(C(=O)NCCCN2CCCCC2)cc1)C1=CSCCO1 | -1 | 2 | -6 | -11 | 6 | 17
O=C(c1ccc(Cl)s1)N1CCN(C23CC4CC(CC(C4)C2)C3)CC1 | -8 | -15 | -14 | 10 | 0 | 14
O=c1cc2c(nn1Cc1cccc(Cl)c1)-c1ccccc1CC2 | -5 | 47* | -8 | 1 | 3 | -13
CCOc1ccc(NS(=O)(=O)c2ccc(C(=O)N3CC(C)OC(C)C3)cc2)cc1 (stereo unspecified) | 55* | 0 | -22 | 2 | 41* | 34*
CC[C@H](C)C(C(=O)N1CCN(C(=O)OC(C)(C)C)CC1)n1cc(C(CC(C)C)NC(=O)OC(C)(C)C)nn1 (stereo partly specified) | -2 | 1 | 7 | 4 | 1 | 0
CCC1C(C#N)=C(SCC(N)=O)NC2=C1C(=O)CC(C)(C)C2 (stereo unspecified) | -3 | -7 | 6 | 10 | 1 | -7
CC(=O)NNC(=S)NC(=O)C(c1ccccc1)c1ccccc1 | 1 | -1 | -5 | 11 | 4 | 0
N#Cc1c(F)cccc1N1CCN(Cc2ccc3c(c2)OCO3)CC1 | -12 | -15 | -35 | -20 | 1 | 66*
O=C(O)/C=C/C(=O)N1CCN(C(c2ccccc2)c2ccccc2)CC1 | -6 | -2 | -23 | 2 | 2 | 42*
Cc1cccc(-n2[nH]c(C)c(C=Nc3ccc4[nH]c(=O)[nH]c4c3)c2=O)c1 | -1 | 28* | -5 | -15 | 0 | 6
O=C(Nc1ccc(N2CCN(C(=O)c3ccco3)CC2)cc1)c1cccnc1Cl | -6 | 8 | 14 | -2 | 0 | -16
CCOc1cccc2cc(C(=O)Oc3ccc(OC)cc3)c(=O)oc12 | 6 | -1 | 11 | 20 | 16* | -4
CCCCn1c(-c2ccc([N+](=O)[O-])cc2)n[nH]c1=S | -6 | 8 | -22 | 19 | 0 | 98*
